Screening data as filed in PubChem.
Shown are actives, neighbours in structure and some others; about 0.54% of the full set was active somewhere.
Rtt109 Vps75: inhibitors of C. albicans Rtt109/Vps75 HAT, primary screen, biochemical, ThioGlo CoA-SH fluorescence, plate reader; 0.16% of 330,000 active; Histone acetyltransferase RTT109 (Candida albicans (strain SC5314 / ATCC MYA-2876)), …; inhibition, % at 34.9 µM; purified Rtt109/Vps75, 4 h; AID 540336, 2011;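 active = inhibition of at least 50% in every replicate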
Efflux pump inh: inhibitors of Candida efflux pumps in yeast, primary screen, S. cerevisiae, Nile Red, multiplex; S. cerevisiae Candida pump triplex; inhibition, % at 10 µM; 0.44% of 330,000 active; AID 485275, 2010;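 active = plate passing quality check with inhibition over a set limit, or well fluorescence over plate mean plus 4 SD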;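 note: Nile Red retained in pooled yeast measured as flow cytometry median fluorescence; 0% = buffer negative control and 100% = Enniatin B positive control; higher means more Nile Red kept so more efflux inhibition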
PvdQ inh: P. aeruginosa PvdQ acylase inhibitors, primary screen, biochemical, fluorescence, plate reader and imaging, single point; PvdQ acylase [Pseudomonas aeruginosa LESB58]; purified PvdQ acylase; 0.063% of 340,000 active; inhibition, % at 10 µM; in the data active = inhibition above about 30%, passing the limit was not always enough;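 note: 0% = vehicle neutral wells and 100% = reference inhibitor wells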
ERp5 inh: inhibitors of ERp5-driven insulin aggregation, primary screen, biochemical, turbidity, absorbance 650 nm, single point; 90 min; inhibition, % at 9.99 µM; Protein disulfide-isomerase A6 (Homo sapiens), Q15084; 0.05% of 350,000 active; AID 651711, 2012;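 active = mean replicate inhibition above about 25%, with every replicate also reaching it, limit read from the data, passing the limit was not always enough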
Target sequence (Q15084 whole entry, looked up): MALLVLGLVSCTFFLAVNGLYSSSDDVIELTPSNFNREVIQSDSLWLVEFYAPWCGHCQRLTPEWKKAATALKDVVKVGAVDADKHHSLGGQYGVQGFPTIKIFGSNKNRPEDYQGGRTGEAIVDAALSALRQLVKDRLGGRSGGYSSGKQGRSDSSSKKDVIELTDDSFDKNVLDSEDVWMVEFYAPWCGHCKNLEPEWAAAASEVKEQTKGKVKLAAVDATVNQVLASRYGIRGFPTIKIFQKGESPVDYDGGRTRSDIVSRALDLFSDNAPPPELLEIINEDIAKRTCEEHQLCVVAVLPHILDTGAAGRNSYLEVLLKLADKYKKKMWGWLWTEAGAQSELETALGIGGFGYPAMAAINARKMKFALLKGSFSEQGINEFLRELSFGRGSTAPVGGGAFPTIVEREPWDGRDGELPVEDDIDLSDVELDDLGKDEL
PDI turbidity: inhibitors of human PDI, primary screen, biochemical, turbidity, single point, plate reader; 0.052% of 350,000 active; PDI insulin aggregation turbidity, A650, 90 min; inhibition, % at 10 µM;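 active = mean inhibition across replicates of 30% or more, whatever share of single replicates reach that level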
Cmpd fluor yeast: counter-screen for efflux pump inhibitors: compound fluorescence; AID 588517; S. cerevisiae AD/pABC3, flow cytometry; shares compounds with Efflux pump inh; fluorescence ratio to DMSO, % at 10 µM; 4% of 1,700 active;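 active = fluorescence ratio to DMSO above its plate's cutoff, the plate mean ratio plus 5 SD, cut at about 210% in these data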;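 note: unstained yeast with no Nile Red so the signal is compound autofluorescence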
Mdr1 pump inh: inhibitors of Candida albicans Mdr1 efflux, confirmation, flow cytometry, singleplex, Cherry Pick1 set. inhibition, % at 10 µM. AID 588518, 2011. 1% of 1,700 active. shares compounds with Efflux pump inh. S. cerevisiae AD/CaMDR1, Nile Red efflux; in the data active = inhibition above about 26%;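 note: 0% = DMSO vehicle and 100% = reference inhibitor; higher means more Nile Red retained so more efflux inhibition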
Cdr2 pump inh: inhibitors of Candida albicans Cdr2 efflux pump, confirmation, S. cerevisiae AD/CaCDR2, flow cytometry, cherry pick 1, singleplex. shares compounds with Efflux pump inh. Nile Red retention. Nile Red retention ratio vs DMSO, % at 10 µM. 4% of 1,700 active; in the data active = Nile Red retention ratio vs DMSO above about 190%;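 note: higher ratio means more blocking of Cdr2 efflux of the dye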
CaCdr1 efflux inh: inhibitors of Candida albicans Cdr1 efflux pump, confirmation, S. cerevisiae AD/CaCDR1, flow cytometry, cherry pick 1, singleplex. shares compounds with Efflux pump inh. Nile Red efflux. inhibition, % at 10 µM. 1% of 1,700 active. AID 588522, 2011;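 active = inhibition above the screen-wide mean plus twice its standard deviation, cut at about 32% in these data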
The depositor's hits bear a star; . = no result shown; + = active, no number.

SMILES | Rtt109 Vps75 | Efflux pump inh | PvdQ inh | ERp5 inh | PDI turbidity | Cmpd fluor yeast | Mdr1 pump inh | Cdr2 pump inh | CaCdr1 efflux inh
COC(=O)c1cc(/C=C/c2ccccc2)[nH]n1 | 7 | 0 | 0 | 3 | -4 | . | . | . | .
C[C@H]1CN([C@@H](C)CO)C(=O)CCCn2cc(nn2)CO[C@H]1CN(C)Cc1ccc(C(F)(F)F)cc1 | . | . | . | 1 | . | . | . | . | .
O=C(O)c1cccc(-c2ccc(/C=c3/sc4nc5ccccc5n4c3=O)o2)c1 | 4 | 3.9* | -5 | 3 | -7 | 133 | 0 | 262* | 0
O=C(c1ccoc1)N1CCC2(CC1)Oc1ccc(Cl)cc1C(=O)C21CC(c2ccc(Cl)cc2)=NO1 (stereo not given) | -3 | 0 | 9 | . | -7 | 103 | 0 | 94 | 0
O=C(N/N=C1\CCc2ccccc21)c1ccccc1O | 6 | 0 | 5 | . | 6 | . | . | . | .
CC(=O)Nc1cccc(NC(=O)CSc2nc(=O)n3cccc(C)c3n2)c1 | -4 | 0 | -4 | 7 | -9 | . | . | . | .
CC(C)c1cn(CC[C@H]2CC[C@H](NC(=O)C3CCOCC3)[C@@H](CO)O2)nn1 | . | . | . | 1 | . | . | . | . | .
O=C(CSc1nnc(Cc2cccs2)n1Cc1ccco1)Nc1ccc(Br)cc1 | 9 | 0 | 9 | . | -7 | 76 | 0 | 99 | 0
CCN(CC)C(=S)SCC(=O)c1ccccc1 | -4 | 0 | 4 | . | -1 | . | . | . | .
CCOc1ccccc1-c1nc(C(N)=O)c2[nH]c(=O)n(-c3ccc(F)cc3)c2n1 | -14 | 1 | 3 | -3 | -11 | 101 | 0 | 120 | 0
C[C@H]1CN([C@@H](C)CO)C(=O)c2cccc(NC(=O)Nc3ccc4c(c3)OCO4)c2O[C@@H]1CN(C)Cc1ccc(C(=O)Nc2ccccc2N)cc1 | . | . | . | 7 | . | . | . | . | .
O=C(CN1CCCC1)Nc1cc(C(F)(F)F)ccc1Cl | -5 | 0 | -7 | 5 | -9 | . | . | . | .
CC(Oc1ccc([N+](=O)[O-])cc1Cl)C(=O)Nc1ccc(C(N)=O)cc1 (stereo not given) | 1 | 2.3* | -13 | -4 | 10 | 103 | 0 | 91 | 0
Cc1cc(N/N=C/c2ccccc2[N+](=O)[O-])nc(-n2nc(C)cc2C)n1 | -4 | 0.8* | -5 | 0 | 2 | 97 | -1 | 92 | 0
COc1cccc(/C=C2\SC(=S)N(CCCC(=O)Nc3cccc(C(=O)O)c3)C2=O)c1 | . | . | . | . | 3 | . | . | . | .
CC(=O)OCCCNc1cc(Sc2nc3ccccc3s2)c2nonc2c1[N+](=O)[O-] | 2 | 0 | 5 | . | 16 | . | . | . | .
COc1ccc2c3c(n(C)c2c1)[C@H](CO)N(C)CC31CCN(S(=O)(=O)c2cccs2)CC1 | . | . | . | -7 | . | . | . | . | .
CCCSc1cc(N2CCN(C)CC2)nc(-c2ccc(OC)cc2)n1 | 11 | 1 | -14 | . | -1 | 82 | 0 | 89 | 0
COc1cccc(C2/C(=C(/O)c3cnn(-c4ccccc4)c3C)C(=O)C(=O)N2CCN(C)C)c1OC (stereo not given) | 4 | 0 | -3 | . | 9 | . | . | . | .
COc1ccc(CN2C(=O)C(C)Nc3ncnc(N4CCN(c5ccccc5)CC4)c32)cc1 (stereo not given) | 2 | 0 | -16 | -1 | 20 | 94 | 0 | 116 | 0
COC(=O)C1=C(C)Nc2c(c(=O)n(C)c(=O)n2C)C1c1ccc(Cl)cc1 (stereo not given) | -6 | 22* | -8 | . | 23 | 101 | 0 | 96 | 0
Cc1ccccc1NC(=O)CSc1ccc(-c2cccnc2)nn1 | -6 | 0 | -6 | -1 | 1 | . | . | . | .
COc1ccc(C(=O)NC2CCCc3c2cnn3-c2ccccc2F)o1 (stereo not given) | -3 | -1 | -8 | 6 | 2 | 95 | 0 | 107 | 0
CCOc1ccc(-c2cc(C(=O)N3CCN(C)CC3)c3ccccc3n2)cc1 | -11 | 0 | -14 | 0 | -3 | 99 | 0 | 105 | 0
COc1ccc(-c2sc3ccc(OC)cc3c2-c2ccc(OCCN3CCOCC3)cc2)cc1 | -1 | 52* | 6 | . | 4 | 100 | 16 | 96 | 55*
SMILES | Rtt109 Vps75 | Efflux pump inh | PvdQ inh | ERp5 inh | PDI turbidity | Cmpd fluor yeast | Mdr1 pump inh | Cdr2 pump inh | CaCdr1 efflux inh
COc1ccccc1NC(=O)COC(=O)c1cc([N+](=O)[O-])ccc1N1CCCC1 | 0 | 0.9* | -11 | 11 | 3 | 100 | 0 | 97 | 0
Oc1ccc(Br)cc1C=Nc1ccc2c3c(cccc13)CC2 | 5 | 3.1* | -5 | 4 | -5 | 102 | 0 | 116 | 0
Cc1ccccc1Nc1nnc(-c2ccc(C(=O)NCCO)cc2)c2ccccc12 | 0 | 1.0* | 4 | -2 | -5 | 106 | 0 | 96 | 0
COc1ccc(/C=C2\SC(=S)N(CCCC(=O)Nc3cccc(C(=O)O)c3)C2=O)cc1OC | 15 | 7.2* | -6 | 1 | -3 | 97 | 0 | 102 | 0
CCCN1C[C@@H](C)[C@@H](OC)CN(C)C(=O)c2ccc(NC(=O)Nc3ccccc3F)cc2OC[C@H]1C | . | . | . | 1 | . | . | . | . | .
CSc1nc(-c2ccccc2)nc(N2CCOCC2)c1C(C)=O | -5 | 0 | -10 | 0 | -4 | 97 | 0 | 104 | 0
O=C(OCc1ccc(Br)cc1)c1cccnc1 | 2 | 0 | 12 | 3 | 14 | . | . | . | .
CCN(CC)C1=CC2=CC(=C(C#N)C#N)CCC2CC1 (stereo not given) | -1 | 3.4* | -1 | 3 | -3 | 155 | 1 | 225* | 1
CCCOc1ccc(-c2nc(N3CCN(C)CC3)c3ccccc3n2)cc1 | -5 | 1.0* | -7 | -11 | -2 | 102 | 0 | 97 | 0
CN(C)c1ccc(/C=C/C=C2/SC(=S)N(c3ccccc3)C2=O)cc1 | 0 | 2.4* | 1 | . | -1 | + | 1 | 547* | 1
C[C@@H]1CN([C@@H](C)CO)C(=O)c2cc(NC(=O)Nc3ccccc3)ccc2O[C@@H](C)CCCCO[C@H]1CN(C)C(=O)CCC(F)(F)F | . | . | . | -4 | . | . | . | . | .
COc1ccc(/C=C2\SC(=S)N(CCC(=O)NC3=NCCS3)C2=O)cc1OC | -4 | 5.5* | -7 | 0 | 2 | 109 | 0 | 110 | 0
